Rab9 prom act = activates the Rab9 promoter | Huh7 Rab9 promoter-luciferase reporter, luminescence, 24 h | Potency, µM (doses to about 9.22 µM), hits mostly activators | 2.8% of 320,000 active | AID 485297; further: nearly all actives have a fitted effect of over 60% in size
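Cells were plated at 1500 per well in reduced-serum medium with 10% FBS and left 2 h. Compound in DMSO was then added for 24 h at 37 °C. Reporter signal was read by luminescence after 10 min with luciferase detection reagent.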
FLuc counter = firefly luciferase modulation, counter-screen for miR-21 project; P08659; purified FLuc, Km substrates, luminescence inhibition; Potency, µM (doses to about 57.5 µM), usual class: inhibitors; 6.9% of 360,000 active; AID 588342; further: nearly all actives have a fitted effect of over 55% in size
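Purified P. pyralis luciferase (10nM final) with 10uM D-luciferin and 10uM ATP (Km levels) in 50mM Tris acetate pH 7.5, 10mM Mg acetate, 0.01% Tween-20, 0.05% BSA; qHTS 6-point titration, ~60 µM downward; luminescence read.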
ELG1 genotox = inducers of genotoxicity in HEK293T ELG1-luciferase cells; 1.3% of 330,000 active; Potency, µM (top dose mostly 46 µM), usual class: activators; HEK293T ELG1-luciferase reporter, luminescence, 16 h; further: nearly all actives have a fitted effect of over 60% in size
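Reporter readout depends on ELG1 protein level, which increases with genetic stress. After 16 hr compound exposure at 37 °C, luciferase activity was quantified using ONE-Glo.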
NPC1 prom act = activators of NPC1 promoter. Huh7 NPC1 promoter luciferase reporter, 24 h. Potency, µM (highest dose often 9.22 µM), most hits filed as activators. 2.4% of 320,000 active. AID 485313; further: nearly all actives have a fitted effect of over 60% in size
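Cells: Huh7 expressing luciferase under the NPC1 promoter, 1500/well. Seeded 2 h, compound added, incubated 24 h at 37 °C. Luciferase reagent, 10 min ambient, then luminescence.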
ELG1 DNA repair = blocks ELG1-dependent DNA repair in HEK293T cells; HEK293T ELG1-luciferase reporter, luminescence, 16 h; DNA damage induced by 5-fluorouridine; Potency, µM (highest dose often 46.1 µM), hits mostly inhibitors; 2.3% of 330,000 active; AID 504467; further: nearly all actives have a fitted effect of over 55% in size
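Luminescence from the luciferase reporter, measured 30 min after ONE-Glo reagent at room temperature, was the read-out. Beforehand, 2,000 cells per well were exposed for 16 hr at 37 °C to 5-fluorouridine together with compound or vehicle.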
SMN2 splice enh = SMN2 splice variant enhancement; HEK293 SMN2-luciferase splicing reporter, luminescence, 30-36 h; Potency, µM (titrated, usually from 46.1 µM), most hits filed as activators; 2.8% of 210,000 active; further: nearly all actives have a fitted effect of over 55% in size
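HEK293 cells carry an SMN2 minigene-luciferase reporter in which exon 7 inclusion puts luciferase in frame. Cells were seeded at 2000 cells/well, attached for 10-12 hours, then exposed to compounds for 30-36 hours at 37C before ONE-Glo luminescence.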
Hits are given with their value; – = inactive; ? = inconclusive; · = not tested or not shown. In the library only some 9.2% were active in any assay of this set; here they are far more common. The call rests on the fitted dose curve; in most records, active means well fitted curve in the direction sought with a large enough effect; inconclusive means small, poorly fitted or top-dose-only effect, or another doubt; inactive means no such curve, though single readings can be large; an effect the other way counts as inactive or inconclusive.

SMILES	Rab9 prom act	FLuc counter	ELG1 genotox	NPC1 prom act	ELG1 DNA repair	SMN2 splice enh
Cc1cccc(C)c1NC(=O)CCCn1c(=O)c2cccn2c2ccccc21	·	5.36µM	·	·	·	·
Cc1ccc(-n2c(C)cc(/C=N/NC(=O)c3ccncc3)c2C)cc1	–	5.4µM	?	–	–	–
COc1cc(Cl)c(C)cc1NC(=O)c1nn(-c2ccc(C)cc2)c(=O)n(C)c1=O	·	–	·	·	·	·
O=C(NCCc1ccccc1)c1cccnc1	3.2µM	?	13µM	?	?	?
CCOC(=O)c1sc(NC(=O)c2cc3c(s2)CCC(C)C3)nc1C (stereo not given)	–	4.8µM	10µM	–	?	–
CCOC(=O)c1sc(=NC(=O)c2ccc(C)cc2)n(C)c1C	?	?	?	–	?	22µM
CCOC(=O)N/N=C(\C)c1ccc(-n2cnnn2)cc1	–	–	–	–	–	–
Cc1cc(C(=O)COc2ccc(Cl)cc2Br)c(C)n1C	?	21.3µM	–	–	–	–
Cc1cc(C)nc(NC(=O)c2ccc(Br)cc2)n1	–	–	–	–	–	·
COC(=O)C1=C(C)NC(=O)NC1c1ccc(OC(=O)c2ccco2)cc1 (stereo not given)	–	–	–	–	–	–
COc1ccc(NC(=O)C(=S)NC2CCCCC2)cc1	2.8µM	5.4µM	8.2µM	1.6µM	?	13µM
Cc1cc(/C=N/NC(=O)c2cccc(F)c2)c(C)n1-c1ccccc1	1.58µM	1.2µM	?	3.16µM	?	–
O=C(Nc1nc2ccc(Br)cc2s1)c1ccco1	0.631µM	3.01µM	?	1.26µM	?	·
O=C(CSc1nc2ccccc2s1)N/N=C/c1cc([N+](=O)[O-])ccc1O	–	–	–	–	–	·
Cc1ccc(/C=N/N2C(=O)c3ccccc3NC2c2ccc(C)cc2)cc1 (stereo not given)	?	?	?	–	?	13µM
CC(C)n1cnc2cc(NCc3ccccc3O)ccc21	?	21.3µM	–	–	?	·
O=C(Nc1ccccc1)NC1CCCCC1	?	?	–	–	?	?
O=C1NC(Cc2ccccc2)C(=O)N1CC(=O)N1CCCc2ccccc21 (stereo not given)	–	–	–	–	–	–
Cc1cc(C(=O)NNC(=O)c2ccc(C)c([N+](=O)[O-])c2)c(C)o1	–	–	–	–	–	·
CCc1ccc(CNC(=O)c2ccc(Cn3c(=O)c4cccn4c4cccnc43)cc2)cc1	·	–	·	·	·	·
CCOc1ccc(N=Nc2c(C)[nH]n(-c3ccccc3)c2=O)cc1	–	?	–	–	–	·
c1ccc2c(c1)Cc1cc(CN3CCOCC3)ccc1-2	?	9.5µM	?	4µM	?	14µM
COc1ccc(C(=O)N2CCC[C@@]3(CCN(Cc4cc(C(F)(F)F)cc(C(F)(F)F)c4)C3)C2)cc1	·	·	·	·	·	–
CCOC(=O)c1sc(NC(=O)c2ccc(S(=O)(=O)N3CCCCCC3)cc2)nc1-c1ccccc1	–	–	–	–	13µM	–
O=C(NCCCNC(=O)c1ccco1)c1ccc(Cl)cc1	–	–	?	–	?	·
SMILES	Rab9 prom act	FLuc counter	ELG1 genotox	NPC1 prom act	ELG1 DNA repair	SMN2 splice enh
Brc1ccc(-c2cn3cc(Cc4ccccc4)sc3n2)cc1	·	0.34µM	·	·	·	–
CCOc1ccc(NC(=O)C2CCCN(S(=O)(=O)c3cccc4nsnc34)C2)cc1 (stereo not given)	–	–	–	–	23µM	–
Cc1cc(/C=C\c2nc(O)c([N+](=O)[O-])c(=O)[nH]2)c(C)n1-c1ccccc1	–	11µM	–	–	–	–
COc1ccc(Nc2ccc([N+](=O)[O-])cn2)cc1	?	?	–	?	?	·
Cc1ccc(N(CC(=O)NCc2ccccc2)C(=O)CCC(=O)Nc2ccccn2)cc1	–	–	–	–	–	·
CCOC(=O)Cc1csc(NC(=S)NC(=O)c2cc(OC)cc(OC)c2)n1	–	–	–	–	?	–

Screens deposited in PubChem by National Center for Advancing Translational Sciences (NCATS).
